Screens: PubChem BioAssay, National Center for Advancing Translational Sciences (NCATS)
Shiga inhibitor – blocks Shiga toxin action in Vero cells; Vero cells, Shiga toxin protein synthesis inhibition reporter; inhibition, % at 38.7 µM; 290,000 compounds, 9.2% hits; in the data active = inhibition mostly above about 28%, no sharp cut-off; inactive = mostly below about 43%; note: 0% is about no effect
LmPK inhibitor – blocks Leishmania mexicana pyruvate kinase activity; Q27686; purified LmPK, Kinase-Glo ATP luminescence, 1 h; Potency, µM (doses to about 57.5 µM), without a hit: top-dose activity change, negative = inhibition, actives largely listed as inhibitors; 290,000 compounds, 0.37% hits; note: potency is the fitted concentration of half-maximal effect; % is set by controls: 0 for no effect and ±100 for the full control effect
Target sequence (Q27686 whole entry, looked up): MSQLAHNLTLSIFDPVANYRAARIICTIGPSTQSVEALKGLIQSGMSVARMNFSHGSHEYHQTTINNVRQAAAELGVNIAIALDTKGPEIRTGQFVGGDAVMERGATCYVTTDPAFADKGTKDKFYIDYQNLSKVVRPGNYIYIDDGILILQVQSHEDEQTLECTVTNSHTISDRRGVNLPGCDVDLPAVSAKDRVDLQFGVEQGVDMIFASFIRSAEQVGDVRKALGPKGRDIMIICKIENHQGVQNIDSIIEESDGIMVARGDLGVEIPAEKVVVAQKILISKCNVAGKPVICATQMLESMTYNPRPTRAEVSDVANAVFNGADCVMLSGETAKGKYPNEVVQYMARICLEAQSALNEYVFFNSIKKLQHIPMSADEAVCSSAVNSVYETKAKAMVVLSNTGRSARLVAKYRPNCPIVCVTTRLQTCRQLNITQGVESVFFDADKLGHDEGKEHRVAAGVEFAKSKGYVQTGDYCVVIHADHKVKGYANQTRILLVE
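Pyruvate kinase activity monitored as ATP production (luciferase luminescence). Conditions: 0.1 nM enzyme, 0.5 mM PEP, 0.1 mM ADP, 1 h, RT; normalized against uninhibited and no-enzyme wells.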
Giardia FBPA inh-1 – blocks Giardia fructose-bisphosphate aldolase activity. A8B2U2. purified Giardia FBPA. Potency, µM (titrated, usually from 59.6 µM), inactives show at the highest dose activity, negative = inhibition, most hits filed as inhibitors. 290,000 compounds, 0.71% hits; note: potency is the fitted concentration of half-maximal effect; % is set by controls: 0 for no effect and ±100 for the full control effect; nearly all actives have a fitted effect of over 55% in size
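Giardia FBPA (40 nM reagent) was preincubated 10 min at RT with compound (up to 57.5 uM final), then substrate plus GAPDH/TPI/NAD/arsenate coupling system with diaphorase/resazurin was added; resorufin fluorescence (525/598 nm) was read after 20 min.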
TbPYK inhibitor – blocks Trypanosoma brucei pyruvate kinase | Q57TT1 | TbPYK enzyme, Kinase-Glo Plus ATP luminescence, 45 min | Potency, µM (doses to about 76.8 µM), for inactives: top-dose activity, negative = inhibition, actives largely listed as inhibitors | 410,000 compounds, 0.12% hits | AID 624173; note: potency is the fitted concentration of half-maximal effect; % is set by controls: 0 for no effect and ±100 for the full control effect; nearly all actives have a fitted effect of over 50% in size
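Screened from lowest to highest concentration, compounds were pinned into TbPYK/substrate mixtures, and ADP (130 uM final) was added. Plates sat at room temperature for 45 min prior to Kinase-Glo Plus detection by luminescence.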
CHX counter – counter-screen for Shiga toxin inhibitors: cycloheximide protein synthesis inhibition; cell reporter, cycloheximide protein synthesis inhibition counterscreen; max response, %; 300,000 compounds, 12% hits; in the data active = max response mostly above about 13%, no sharp cut-off; inactive = mostly below about 14%; note: read at 38.3 µM for the half of the compounds with a filed dose; 0% is about no effect
RE007 growth inh – less growth of the S. pombe RE007 Vpr strain; 360,000 compounds, 0.21% hits; S. pombe RE007 Vpr strain, BacTiter-Glo ATP luminescence, 24 h; Potency, µM (doses to about 92.2 µM), for the others: at the highest dose activity change, negative = less growth, actives largely listed as inhibitors; active = well fitted falling curve with a large enough effect; inconclusive = small, poorly fitted or top-dose-only effect; inactive = no such curve, though single readings can be large or run the other way; note: potency is the fitted concentration of half-maximal effect; % is set by controls: 0 for no effect and ±100 for the full control effect; nearly all actives have a fitted effect of over 50% in size
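Fission yeast RE007 carrying one integrated HIV-1 vpr copy, seeded at OD 0.01 in PMG+AL medium with 23 nL pinned compound. Grown 24 h at 30 degrees; viability read by BacTiter-Glo luminescence after 5 min.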
Giardia growth – inhibitors of Giardia lamblia growth. Giardia lamblia trophozoite growth inhibition. shares compounds with Giardia FBPA inh-1. 1,500 compounds, 5% hits. AID 2785. Potency, µM (highest dose often 57.5 µM), inactives show at the highest dose activity change, negative = inhibition, hits mostly inhibitors;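 note: potency is the fitted concentration of half-maximal effect; trophozoites exposed to compound for 48 h at 37 °C; % is set by controls: 0 for no effect and ±100 for the full control effect; nearly all actives have a fitted effect of over 70% in size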
Mammal cell tox – toxic to mammalian cells in Giardia aldolase counter-screen. shares compounds with Giardia FBPA inh-1. mammalian cell viability counter-screen, qHTS. Potency, µM (series often up to 57.5 µM), inactives show at the top dose viability change, negative = toxicity, actives largely listed as inhibitors. 1,500 compounds, 4% hits;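 note: Chinese hamster ovary cells used as mammalian cytotoxicity surrogate; viability measured as cellular ATP by luminescence; potency is the fitted concentration of half-maximal effect; compound exposure lasted 48 h before reading; % is set by controls: 0 for no effect and ±100 for the full control effect; nearly all actives have a fitted effect of over 60% in size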
Giardia FBPA inh-2 – confirmation of Giardia fructose-bisphosphate aldolase inhibitors; shares compounds with Giardia FBPA inh-1; purified Giardia aldolase enzyme activity, qHTS; Potency, µM (doses to about 57.5 µM), inactives show top-dose activity change, negative = inhibition, hits mostly inhibitors; 1,500 compounds, 5% hits; AID 2787; note: potency is the fitted concentration of half-maximal effect; % is set by controls: 0 for no effect and ±100 for the full control effect; nearly all actives have a fitted effect of over 45% in size
Rabbit aldolase – selectivity test for Giardia aldolase inhibitors: rabbit aldolase. shares compounds with Giardia FBPA inh-1. Rabbit muscle FBPA enzyme inhibition, selectivity counter-screen. Potency, µM (series often up to 57.5 µM), without a hit: at the highest dose activity, negative = inhibition, most hits filed as inhibitors. 1,500 compounds, 4% hits; note: potency is the fitted concentration of half-maximal effect; % is set by controls: 0 for no effect and ±100 for the full control effect; nearly all actives have a fitted effect of over 60% in size
GAPDH coupling – counter-screen for Giardia aldolase inhibitors: GAPDH coupling enzyme. shares compounds with Giardia FBPA inh-1. GAPDH coupling enzyme counterscreen, biochemical, qHTS. Potency, µM (titrated, usually from 57.5 µM), without a hit: top-dose activity change, negative = inhibition, most hits filed as inhibitors. 1,500 compounds, 6% hits. AID 2795; note: potency is the fitted concentration of half-maximal effect; % is set by controls: 0 for no effect and ±100 for the full control effect; nearly all actives have a fitted effect of over 55% in size
* hit, by the source's call; ? = inconclusive; / = no result given; [ ] = dose if it differs, or a comment. The full list was thinned out, with hits kept by preference. Unless noted, calls come from the whole dose curve; as a rule, active = well fitted curve in the direction sought with a large enough effect; inconclusive = small, poorly fitted or top-dose-only effect, or another doubt; inactive = no such curve, though single readings can be large; an effect the other way counts as inactive or inconclusive.

SMILES | Shiga inhibitor | LmPK inhibitor | Giardia FBPA inh-1 | TbPYK inhibitor | CHX counter | RE007 growth inh | Giardia growth | Mammal cell tox | Giardia FBPA inh-2 | Rabbit aldolase | GAPDH coupling
CCNC(=S)NS(=O)(=O)c1ccc(Cl)cc1 | -7 | 1% | 7.1µM* | 1% | -2 | 12% | 25% | -3% | 5% | 1% | 10%
O=C(NCc1ccccc1Cl)C1CCCN(c2nc3ccsc3c(=O)s2)C1 (stereo unspecified) | -10 | 7% | 1% | / | -1 | / | / | / | / | / | /
Cc1ccc(NC(=O)CN2CCN(C)CC2)cc1Br | 2 | -4% | 16µM* | -2% | -1 | 2% | ? | 2% | 0% | 3% | 5%
Cc1cc(C)c(S(=O)(=O)/N=C2/C=C(Sc3ncn[nH]3)C(=O)c3ccccc32)cc1C | 48* | 7.9µM* | 0.79µM* | 5.6µM* | 33* | ? | 14µM* | 20µM* | 6.3µM* | 7.1µM* | 5µM*
Cc1ccc(CN(Cc2ccccc2)C(=S)NCC(=O)NCc2cccnc2)o1 | -7 | -12% | 16µM* | -22% | 12 | 4% | -12% | -12% | 3% | 5% | 4%
Brc1ccccc1OCCOCCOc1cccc2cccnc12 | 24 | -2% | -6% | 8% | 2 | -17% | / | / | / | / | /
Cc1cccc2sc(NC(=O)CCNC(=O)c3ccco3)nc12 | / | / | / | 3% | / | -15% | / | / | / | / | /
Cc1cccc(NC(=O)CSc2n[nH]c(-c3ccncc3)n2)c1C | 10 | -6% | 22µM* | -10% | -3 | -1% | 14% | -2% | 6% | 15% | 17%
CCOC(=O)C(C)Sc1nc(-c2ccccn2)ncc1OC (stereo unspecified) | 2 | -2% | 16µM* | -4% | 12 | 10% | ? | -28% | -12% | -11% | ?
O=C(CCCn1c(=S)[nH]c2ccsc2c1=O)NCc1ccco1 | -6 | -16% | 16µM* | -26% | -1 | 10% | -3% | -3% | -1% | 2% | 12%
COc1cc(C2C(C(=O)Nc3ccc(C)cc3C)=C(C)Nc3nc4ccccc4n32)cc(OC)c1OC (stereo unspecified) | / | / | / | 2% | / | / | / | / | / | / | /
c1ccc(-c2nc(-c3ccncc3)n[nH]2)nc1 | 32 | ? | 3.5µM* | -7% | 10 | -24% | -20%[38.3 µM] | -13% | -20% | -9% | -10%
CC(=O)Nc1ccc(-c2ccnc3c2CC(C)(C(=O)Nc2ccc4c(c2)OCO4)O3)cc1 (stereo unspecified) | / | / | / | 4% | / | -5% | / | / | / | / | /
Cc1nc(NC(=S)NC(=O)c2ccco2)sc1C(=O)N(C)C | 57 | -11% | 10µM* | 0% | 32* | -11% | -5%[38.3 µM] | -14% | -2% | 7% | 5%
CCOC(=O)N1CCN(C(=O)CCCn2c(=S)[nH]c3ccsc3c2=O)CC1 | -12 | -12% | 16µM* | -6% | 13 | 37% | -2%[10.4 µM] | 16% | -4% | 1% | 13%
CCC(Sc1nc2ncccc2[nH]1)C(=O)NCCc1ccccc1 (stereo unspecified) | 6 | -9% | 2.2µM* | -3% | -2 | 5% | 4%[10.4 µM] | 0% | 4% | 13% | -6%
Cc1ccc(C(C)C)c(OCC(=O)NN=C(CCl)CCl)c1 | 17 | 3% | 16µM* | / | 8 | / | ? | 2% | -7% | -3% | -2%
COc1ccc(C(=O)Nc2ccc(C(=O)Nc3cccc(C)c3)cc2)cc1 | -4 | 1% | / | 12% | -2 | 1% | / | / | / | / | /
Cc1ccc(NC(=O)Cn2c(=O)oc3ccccc32)c(C)c1 | / | 6% | 1% | -2% | -4 | 7% | / | / | / | / | /
Cn1cc(Br)c(C(=O)NC2C3CC4CC(C3)CC2C4)n1 (stereo unspecified) | 22 | 4% | 0% | / | 16 | 13%[3.69 µM] | / | / | / | / | /
COc1ccc(OC)c(C2CC(=O)N3CN(c4ccccc4)CSC3=C2C#N)c1 (stereo unspecified) | -6 | 18% | 1.8µM* | 3.5µM* | -2 | -2% | ? | 2% | -22% | ? | -15%
Cc1ccccc1N1CCN(CC(=O)Nc2nccs2)CC1 | -13 | 0% | 11µM* | 1% | -3 | 8% | -15% | -4% | 6% | 6% | 6%
CC1=C(c2ccc(F)cc2)S(=O)(=O)N=C1N1CCC(C(=O)NCCc2cccc(C)c2)CC1 | / | / | / | 4% | / | / | / | / | / | / | /
Cc1ccccc1-c1nc2scc(CCNC(=O)c3ccco3)n2n1 | / | / | / | 0% | / | / | / | / | / | / | /
Cc1ccc(-c2cnc(NCc3cc4c(cc3[N+](=O)[O-])OCO4)n2C)cc1C | 12 | 9% | 2% | 16% | 0 | 5% | / | / | / | / | /
Cc1cc(C)cc(OCC(=O)Nc2ccc(F)cc2)c1 | 36 | 6% | 2% | ? | 14 | 26% | / | / | / | / | /
Cc1ccc(C)c(NC(=O)CCc2c(C)nn(-c3ccc(N4CCCCC4)nn3)c2C)c1 | -2 | 0% | 2% | 4% | 18 | -1% | / | / | / | / | /
Cc1c(C(=O)Nc2ccccc2)cnn1-c1ccccc1 | / | / | / | 4% | / | -8% | / | / | / | / | /
COc1ccc(N2CSC3=C(C#N)C(c4cccc(OC)c4OC)CC(=O)N3C2)cc1 (stereo unspecified) | -6 | 13% | 2µM* | 13µM* | -3 | -8% | 15% | 7% | ? | ? | ?
